# Source: PubChem (National Center for Advancing Translational Sciences (NCATS))
# This is a sample that favours compounds with a hit; in the whole collection about 12% have one here.
# HCV inhibitor: inhibitors of hepatitis C virus infection | Huh7.5.1 HCVcc-Cre infection, luciferase reporter, 44 h | Potency, µM (top dose mostly 41.8 µM), for the others: at the highest dose activity change, negative = inhibition, most hits filed as inhibitors | 3.4% of 340,000 active | AID 651820; further: on the % scale 0 is the no-effect control and ±100 the full control effect
#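 1,000 cells/well; 4 h culture; + compound; + HCVcc-Cre (~0.5 moi); 44 h; luciferase substrate, RT 15 min; read 15 sec.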
# Pf growth 48h: P. falciparum growth inhibition at 48 hours (one generation) | 5.9% of 310,000 active | P. falciparum luciferase growth in erythrocytes, 48 h | Potency, µM (titrated, usually from 28.7 µM), without a hit: at the highest dose activity change, negative = inhibition, hits mostly inhibitors; further: on the % scale 0 is the no-effect control and ±100 the full control effect
#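 Erythrocytes infected with P. falciparum carrying an integrated firefly luciferase reporter (2% hematocrit, 0.1% parasitemia final) were exposed to compounds in RPMI 1640 with 0.5% Albumax at 37 C, 5% CO2. Growth inhibition was scored as reduced luminescence.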
# AMA1 RON2 block: AMA1-RON2 (P. falciparum) interaction inhibition. AlphaScreen AMA1-biotinylated RON2 peptide binding. Potency, µM (highest dose often 58.2 µM), without a hit: top-dose activity change, negative = inhibition, hits mostly inhibitors. 0.2% of 360,000 active;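 further: 0% = vehicle wells and -100% = peptide control; nearly all actives have a fitted effect of over 45% in size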
#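 AMA1 (3D7) with his tag at 25 nM final met compounds first, then biotinylated RON2 peptide at 25 nM; detection used donor plus acceptor beads, 10 µg/mL apiece, read by AlphaScreen after 30 min at room temperature.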
# SARS PLpro yeast: blocks SARS-CoV papain-like protease in a yeast assay | S. cerevisiae expressing SARS-CoV PLpro, growth rescue | Potency, µM (series often up to 32.9 µM), inactives show at the top dose activity, positive = growth rescue, usual class: activators | 0.19% of 330,000 active | AID 485353; calls by dose curve; further: 0% is about no effect; nearly all actives have a fitted effect of over 55% in size
# NS1 inh: influenza NS1 inhibition. Potency, µM (doses to about 46.1 µM), without a hit: at the top dose activity, positive = more growth. 0.4% of 270,000 active; calls by dose curve; further: actives are rising curves; nearly all actives have a fitted effect of over 50% in size
#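 In this qHTS, NS1 from influenza A is expressed in budding yeast, where it slows growth. Cells are switched from glucose to 2% galactose medium (pH 6.0, -URA), treated with compound, and growth recovery is read at OD600.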
# Pf growth 96h: P. falciparum growth inhibition at 96 hour, primary screen for plastid delayed-death inhibitors; P. falciparum luciferase reporter growth, 96 h; Potency, µM (top dose mostly 28.7 µM), inactives show top-dose activity change, negative = inhibition, usual class: inhibitors; 6.9% of 320,000 active; further: on the % scale 0 is the no-effect control and ±100 the full control effect
#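 P. falciparum expressing integrated firefly luciferase, in erythrocytes at 2% hematocrit, 0.05% parasitemia, incubated with compounds 96 h at 37 C, 5% CO2. Growth inhibition read as loss of luminescence; two-generation exposure targets delayed-death apicoplast inhibitors.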
# Starred values were filed as active, the others as inactive; i = inactive; u = inconclusive; x = no result shown; [ ] = dose if it differs, or a comment. Unless noted, the call rests on the fitted dose curve; in most records, active means well fitted curve in the direction sought with a large enough effect; inconclusive means small, poorly fitted or top-dose-only effect, or another doubt; inactive means no such curve, though single readings can be large; an effect the other way counts as inactive or inconclusive. Potency means the concentration at half of the fitted maximal effect.
SMILES,HCV inhibitor,Pf growth 48h,AMA1 RON2 block,SARS PLpro yeast,NS1 inh,Pf growth 96h
CCn1c(=S)sc2c(=O)n(CC(=O)Nc3ccccc3C(F)(F)F)c(C)nc21,-4%,-18%,-1%,-1%,3%,54%
CNC(=O)C1Cc2c(-c3ccccc3Oc3ccccc3)ccnc2O1 (configuration not stated),x,x,1%,x,x,x
CC(C)C(NC(=O)c1ccc(C(C)(C)C)cc1)C(=O)N1CCCC1 (configuration not stated),-10%,u,4%,0%,7%,u
Cc1cc(C)c(-n2c(C)cc(/C=C3/NC(=O)NC3=O)c2C)c(C)c1,-12%,u,-4%,-38%,-50%,5.9µM*
CCCOc1ccc(CNC(=O)C2CCN(C(=O)N3CCOc4ccccc43)CC2)cc1,u,u,6%,-4%,-21%,u
COc1ccc(NS(=O)(=O)c2cc(N/C(=N\S(=O)(=O)c3ccccc3)c3ccc(F)cc3)ccc2Cl)cc1,u,u,4%,-2%,0%,10µM*
COc1ccc(C2CC(c3ccccc3Br)=NN2c2ccc(S(N)(=O)=O)cc2)cc1 (configuration not stated),11µM*,x,20%,4%,x,x
NCCP(=O)(O)O,x,x,x,x,-11%,x
COc1ccc2c(c1)cc(C(=O)N[C@@H](CCSC)C(=O)N1CCC[C@H]1C(=O)O)n2C,7%,16%,-8%,1%,23%,3%
Cc1cc(=S)cc(C)n1CCO,26%,5%,-24%,16%,2%,11%
C#CCOCCOCCOCCNc1nc(N2CCN(C(=O)CCCCCCCCCCNC(=O)Cn3cc(CCCCCN)nn3)CC2)nc(N2CCN(C(=O)CCCCCCCCCCNC(=O)[C@H](CO)n3cc(CCCCCN)nn3)CC2)n1,32µM*,1µM*,u,-26%,x,2.9µM*
O=C(O)CNc1nc(-c2ccccc2)nc2ccccc12,5%,7%,-13%,0%,1%,10%
CC(=O)n1cc(N(C(=O)CCl)c2ccccc2)c2ccccc21,1µM*,u,-3%,-3%,-40%,u
CC(C)(C)c1ccc(C(=O)NCc2ccccc2)cc1,-9%,142%,0%,0%,0%,9.3µM*
CN1C(C)(C)CC(O)(C(=O)O)CC1(C)C,x,x,4%,x,x,x
O=C(CCCCCNc1nc(=S)[nH]c2ccccc12)NCCc1ccc(Cl)cc1,-29%,-24%,35%,3%,3%,u
CC1CCCN(c2sc(S(C)(=O)=O)nc2S(=O)(=O)c2ccc(Cl)cc2)C1 (configuration not stated),-23%,u,-8%,0%,-8%,13µM*
Cc1ccc(NC(=O)CSc2ccc3nnc(-c4ccccn4)n3n2)cc1,-7%,u,-7%,0%,5%,13µM*
CCc1cc(=O)oc2cc3occ(-c4ccc(OC)c(F)c4)c3cc12,u,u,4%,-4%,-3%,-82%
C=CCNC(=S)N(CC=C)C1CCS(=O)(=O)C1 (configuration not stated),19%,15%,-5%,5%,9%,94%
CNc1ccc(Br)cc(C(=O)/C=C/c2cccc(Cl)c2Cl)c1=O,u,u,-13%,0%,0%,u
O=C(Nc1ccc(C2=NCCN2)cc1)c1ccc(Cl)c(C(=O)Nc2ccc(C3=NCCN3)cc2)c1,x,2.3µM*,x,2%,-9%,0.21µM*
C=CC[n+]1c(-c2ccc(OC)cc2)csc1NNC(=O)Nc1ccccc1,11µM*,x,2%,-10%,2%,u
O=C(COc1ccccc1)NNC(=O)c1ccc(Cl)cc1,-3%,-21%,59%,-1%,x,u
COc1ccc2c(=O)c(C(=O)NCCc3ccc(OC)c(OC)c3)c[nH]c2c1,-27%,10µM*,5%,1%,-2%,u
SMILES,HCV inhibitor,Pf growth 48h,AMA1 RON2 block,SARS PLpro yeast,NS1 inh,Pf growth 96h
CCc1nc2c(OCc3cc(Cl)cc(Cl)c3)cccn2c1N(C)C(=O)c1ccc(OC)cc1,x,x,-25%,x,x,x
CCOC(=O)C1CCCN(C(=O)c2ccc3c(c2)NC(=O)C(N2CCOCC2)S3)C1 (configuration not stated),u,8.3µM*,-7%,-5%,6%,u
CCOC(=O)C1CCN(C(=O)c2ccc(S(=O)(=O)Nc3ccccc3OC)cc2)CC1,u,u,-7%,3%,x,12µM*
CCOC(=O)C1CCN(C2CCN(C(=O)c3oc4c(F)cccc4c3C)CC2)CC1,-12%,8.3µM*,-11%,17%,6%,u
CC1(C)N([O-])C(c2cccs2)=C[N+]1=O,11%,2%,-4%,6%,6%,10µM*
CCCc1nn(C)c2c(=O)[nH]c(-c3cc(S(=O)(=O)N4CCN(C)CC4)ccc3OCC)nc12,-10%,u,-11%,-3%,3%,u
CSc1ccc2c(c1)N(CCC1CCCCN1C)c1ccccc1S2 (configuration not stated),u,9.3µM*,u,-3%,-8%,u
COc1ccc(C(=O)NC2CCCCCC2)cc1S(=O)(=O)N1CCOCC1,17%,-20%,-15%,3%,9%,76%
O=S(=O)(/N=C(/NC(=S)Nc1ccccc1)c1ccccc1)c1ccc(Cl)cc1,-3%,172%,18%,-3%,-16%,u
COc1ccc(/C(N)=N/OC(=O)Cc2ccccc2[N+](=O)[O-])cc1,u,7%,-4%,-5%,-3%,13µM*
CCN(CC)S(=O)(=O)c1ccc(Cl)c(C(=O)Nc2cc(C)nn2-c2ccccc2C(F)(F)F)c1,u,u,x,-2%,-7%,u
O=C(c1ccco1)N1CCN(S(=O)(=O)c2ccc(Oc3ccccc3)cc2)CC1,14µM*,-12%,-11%,-25%,-82%,-25%
COc1ccc(/C=C/C(=O)NC(=S)Nc2ccccc2C(=O)NC2CCCCC2)cc1,25µM*,3%,13%,-1%,1%,23%
Cc1ccc2c(c1)C(=NC1CCCCC1)c1cc3ccccc3nc1-2,2%,172%,-10%,-8%,-8%,267%
CCOc1cc(/C=C2\SC(=N)N(c3nonc3N)C2=O)ccc1OCCN1CCOCC1,15%,1.3µM*,-1%,1%,-5%,u
CCC(=O)NC(c1ccc(OC)c(OC)c1)c1cc(Cl)c2cccnc2c1O (configuration not stated),u,1µM*,5%,1%,3%,54%
COC(=O)c1ccc2nc(-c3ccc(C)cc3)c(Cc3cccc(Cl)c3)n2c1,x,x,-1%,x,x,x
CCOc1ccc(Nc2ccnc3cc(Cl)ccc23)cc1,-28%,-17%,4%,3%,-76%,5%
Cn1c(=O)n(C)c2cc(/C=N/n3cnnc3)ccc21,5%,23%,-7%,11%,-3%,5.9µM*
